Measurements taken from paper PMC4336329 (PLoS ONE, 2015).
Among all 310,000 compounds or so, about 14,000 (4.5%) showed an effect of 50% or more. Effects have a minus sign here. The full list was thinned out, with strong results kept by preference.

What follows are compounds tested against human ether-à-go-go-related gene (hERG) potassium channel (human, UniProt Q12809) (assay: primary screen, population patch clamp on CHO cells stably expressing hERG; higher = less effect of the substance).
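Note: peak tail current of the secondary pulse compared with the same well before compound.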

human ether-à-go-go-related gene (hERG) potassium channel, sequence (Q12809 whole entry, looked up): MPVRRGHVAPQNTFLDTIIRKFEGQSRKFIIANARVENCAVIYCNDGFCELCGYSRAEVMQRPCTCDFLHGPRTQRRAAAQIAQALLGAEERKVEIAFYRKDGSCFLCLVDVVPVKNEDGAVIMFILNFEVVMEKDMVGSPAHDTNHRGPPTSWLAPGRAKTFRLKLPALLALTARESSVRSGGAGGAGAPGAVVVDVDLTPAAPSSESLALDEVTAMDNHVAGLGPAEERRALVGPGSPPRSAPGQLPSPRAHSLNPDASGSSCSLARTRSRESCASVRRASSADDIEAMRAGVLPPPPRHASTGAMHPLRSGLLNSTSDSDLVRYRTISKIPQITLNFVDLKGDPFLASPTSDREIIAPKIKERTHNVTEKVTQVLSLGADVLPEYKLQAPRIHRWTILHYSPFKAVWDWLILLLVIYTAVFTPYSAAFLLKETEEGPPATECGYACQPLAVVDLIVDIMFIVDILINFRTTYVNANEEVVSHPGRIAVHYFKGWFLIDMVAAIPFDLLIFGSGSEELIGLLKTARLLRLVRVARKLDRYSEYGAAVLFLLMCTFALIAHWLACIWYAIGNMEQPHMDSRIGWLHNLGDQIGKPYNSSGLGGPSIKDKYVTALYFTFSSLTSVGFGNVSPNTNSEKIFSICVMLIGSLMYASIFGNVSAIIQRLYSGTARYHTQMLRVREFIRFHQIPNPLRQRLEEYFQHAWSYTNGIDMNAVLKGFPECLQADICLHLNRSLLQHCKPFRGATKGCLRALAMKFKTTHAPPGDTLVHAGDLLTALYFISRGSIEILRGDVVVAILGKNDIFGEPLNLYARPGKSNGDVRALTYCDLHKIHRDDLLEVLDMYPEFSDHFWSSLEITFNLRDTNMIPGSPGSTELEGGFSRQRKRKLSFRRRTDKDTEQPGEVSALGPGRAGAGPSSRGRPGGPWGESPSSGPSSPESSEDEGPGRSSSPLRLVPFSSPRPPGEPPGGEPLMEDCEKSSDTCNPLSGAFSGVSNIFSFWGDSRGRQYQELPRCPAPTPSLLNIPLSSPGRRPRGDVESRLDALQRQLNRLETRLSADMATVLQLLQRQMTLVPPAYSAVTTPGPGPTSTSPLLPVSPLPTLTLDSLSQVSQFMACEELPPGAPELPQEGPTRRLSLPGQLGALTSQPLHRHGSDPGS

| SMILES | hERG current change (%, negative = inhibition) at 10uM |
| --- | --- |
| C/C(=N/NC(=O)CNC(=O)Cc1ccccc1)c1ccc(Cl)cc1 | 5.97% |
| Fc1ccc(C(CCNCc2ccccn2)c2ccc(Cl)cc2)cc1 (stereo not drawn) | -77.5% |
| CNC(=O)c1cn(-c2ccc(Cl)cc2)c(=O)c2ccccc12 | -9.43% |
| COc1ccc(P(=O)(COc2ccc([N+](=O)[O-])cc2)c2ccc(OC)cc2)cc1 | -71% |
| CCc1ccc(OCC(=O)N2CCN(c3ccccc3F)CC2)cc1 | 20.2% |
| Cc1nc2ccc(NC(=O)Cc3cccc(F)c3)cc2s1 | 2.56% |
| COc1ccc(-n2c(SCC(=O)Nc3nccs3)nnc2-c2ccccc2)cc1 | -62.5% |
| O=C(Cn1[nH]c(=O)c2ccccc2c1=O)Nc1cccc(S(=O)(=O)N2CCCCCC2)c1 | -13.2% |
| CCN(CCn1cccn1)C(=O)CCc1nnc(-c2ccc3c(c2)OCO3)o1 | -5.68% |
| COc1cccc(C(=O)C2CCCN(Cc3cnn(C(C)C)c3)C2)c1 (stereo not drawn) | -43.6% |
| CNC(=O)C(C)c1ncc(C(F)(F)F)cc1Cl (stereo not drawn) | 17.6% |
| COc1cccc(-c2ccc(NC(=O)C3CCCN(Cc4cc(C)[nH]n4)C3)cc2)c1 (stereo not drawn) | -36.5% |
| OCCC1CN(Cc2ccc(Oc3ncccn3)cc2)CCN1C1CCCC1 (stereo not drawn) | 8.16% |
| CC1CCN(c2c(NCc3ccc(C(=O)N4c5ccccc5CC4C)cc3)c(=O)c2=O)CC1 (stereo not drawn) | -13% |
| C/C(=C\c1ccco1)CN1CCC(N2CCC(C(=O)N3CCOCC3)CC2)CC1 | -78.9% |
| COc1ccc(Cl)cc1NC(=O)COC(=O)CCCC1=NS(=O)(=O)c2ccccc2N1 | 21.4% |
| O=[N+]([O-])c1cc(Cl)ccc1Sc1ccccn1 | 3.65% |
| Cc1cccc(/C=C2\Sc3ccc(C(=O)N4CCCCC4)cc3N(C)C2=O)c1 | 12.1% |
| Cc1[nH]c(C)c2c(=O)n(-c3ccccc3)ncc12 | 10.2% |
| CC1=Nn2c(nnc2-c2n[nH]c3c2CCC3)SC1 | 8.18% |
| CC1(c2nnc(Cc3ccccc3)o2)CC(c2cccnc2)=NO1 (stereo not drawn) | 3.26% |
| Cc1cc(N2CCN(S(=O)(=O)c3ccccc3)CC2)c2ccccc2n1 | -73.3% |

| SMILES | hERG current change (%, negative = inhibition) at 10uM |
| --- | --- |
| CCN(CC)CCCn1c2c(c(SCC(=O)Nc3ccc(C)c(F)c3)nc1=O)CCC2 | -64.5% |
| CC1CCN(CCCNC(=O)CCCNC(=O)Cn2cnc3sc4c(c3c2=O)CCCC4)CC1 | 12.3% |
| Cc1ccc(OCC(=O)NCCO)c(Br)c1 | 14.3% |
| Cc1nn(Cc2c(Cl)cccc2Cl)c(Cl)c1C(=O)O | 14.4% |
| CN1C(=O)/C(=N\OC(=O)c2ccccc2Cl)c2ccccc21 | -42.8% |
| COC(=O)CN(C)C(=O)c1ccc(OC)c(OC2CCN(C(C)C)CC2)c1 | 13.1% |
| COc1ccc2nc(NC(=O)CSc3nnc4n3C(C)(C)Cc3ccccc3-4)sc2c1 | 0.248% |
| CCn1c2ccccc2c2nnc(SCc3ccccc3)nc21 | -3.61% |
| CCCN(CCC)CCCNc1ccc(C(=O)Nc2cccc(OC)c2)cc1[N+](=O)[O-].Cl | -76.3% |
| COc1ccc(C2CC(=O)C(C=NCCO)=C(O)C2)cc1OC (stereo not drawn) | 4.15% |
| Cc1ccccc1-n1nnnc1SC(C)C(=O)Nc1ccc(N2CCN(C)CC2)cc1 (stereo not drawn) | -25.4% |
| COc1ccc(C(c2nnnn2CCc2ccccc2)N2CCN(C3CCCC3)CC2)cc1.Cl (stereo not drawn) | -68% |
| CNC(=O)c1ccccc1NC(=O)c1cccc(S(=O)(=O)N2CCCCC2)c1 | -51.1% |
| CCOCCCn1c(SCC(=O)Nc2ccc(NC(C)=O)cc2)nc2ccccc2c1=O | 7.29% |
| O=C(C1=C[C@H](C2CC2)C[C@H](OCCCCO)O1)N1CCN(Cc2ccccc2)CC1 | -12.5% |
| N#Cc1ccccc1CSc1nc(N2CCCCC2)nc(N2CCCCC2)n1 | 5.79% |
| COc1ccc(S(=O)(=O)NCc2ccccn2)c(C)c1C | 0.26% |
| CSc1nc2sc(-c3ccccc3)cc2c(=O)n1N | 17.4% |
| CCOC(=O)C1(CCCc2ccccc2)CCN(S(C)(=O)=O)CC1 | -8.15% |
| N#Cc1ccc(OCC(=O)N(C2CCCCC2)C2CCS(=O)(=O)C2)cc1 (stereo not drawn) | -50.1% |
| CCOc1ccc2oc(C(=O)N3CCN(c4ccccn4)CC3)c(C)c2c1 | -34.3% |
| COc1ccccc1N1CCN(C(=O)c2cc(C)oc2C)CC1 | 21% |

| SMILES | hERG current change (%, negative = inhibition) at 10uM |
| --- | --- |
| Cc1csc(NC(=O)CCc2c(C)nc3cc(-c4cccc(F)c4)nn3c2C)n1 | -17.3% |
| CCOc1ccc(N(CC(=O)NCc2ccc(C)cc2)S(=O)(=O)c2c(C)[nH]c(=O)[nH]c2=O)cc1 | 6.73% |
| CN(C(=O)COc1cc(=O)n(C)c2ccccc12)c1ccc(Cl)cc1 | -29.2% |
| COc1cc(CN2CCC(CO)(Cc3cccc(C(F)(F)F)c3)CC2)ccc1F | -68.7% |
| CCn1cc(C(=O)N(C)c2ccc(OC)cc2OC)c2cc(OC)c(OC)cc2c1=O | 12.4% |
| COc1ccc(F)cc1C(=O)C1CCCN(C(=O)c2ccc(C(C)=O)s2)C1 (stereo not drawn) | -4.71% |
| CC1(C)Cc2ccccc2-c2nnc(SCC(=O)Nc3ccc4c(c3)OCO4)n21 | -63.2% |
| CC(OC(=O)c1ccc(-n2cnnn2)cc1)C(=O)Nc1ccccc1F (stereo not drawn) | -23.2% |
| Cc1ccccc1CNC(=O)CC1C(=O)NCCN1CC1CCCCC1 (stereo not drawn) | 6.33% |
| CC(=O)N1CCN(C(=O)c2oc3ccccc3c2C)CC1 | 8.84% |
| COc1ccc(N(C(=O)c2cccnc2)S(=O)(=O)c2cc(OC)ccc2OC)cc1 | -21.8% |
| Fc1ccccc1N1CCN(CC2CCCCC2)CC1 | -1.99% |
| CCn1c(Cc2ccccc2)nnc1SCC(=O)Nc1ccc(S(N)(=O)=O)cc1 | 2.13% |
| COc1ccc(C(=O)Nc2ccc(C(=O)N3CCCC3)cc2)cc1[N+](=O)[O-] | -33.2% |
| CCCC(=O)Nc1ccccc1N1CCN(C(=O)C(C)C)CC1 | 11.4% |
| CN1C(CC(=O)Nc2ccc(Br)cc2)c2ccccc2CC1(C)C (stereo not drawn) | -38.2% |
| COc1ccc(NC(=O)[C@@H]2CC=C[C@@H]3CCN(Cc4ccccc4)C(=O)[C@@H]32)cc1 | -8.12% |
| CCOC(=O)c1cnn(Cc2ccccc2Cl)c1N | -11% |
| COCCNC(=O)CCC1CCN(C/C=C/c2ccccc2OC)CC1 | -3.87% |
| Cc1cc(Cl)cc(C)c1OCCOCCNCc1ccccc1.O=C(O)C(=O)O | -52.4% |
| COc1ccccc1CNC(=O)CN(C)Cc1ccc(SC)cc1 | -50.8% |
| CN1CCC(N2CCN(c3cccc(C(F)(F)F)c3)CC2)CC1 | -12.8% |
